Results filed as inconclusive are left out. Unmarked numbers belong to inactive results. Calls come from the whole dose curve; as a rule, active = well fitted curve in the direction sought with a large enough effect; inconclusive = small, poorly fitted or top-dose-only effect, or another doubt; inactive = no such curve, though single readings can be large or run the other way.
biological target: Metallo-beta-lactamase type 2 (Klebsiella pneumoniae) (UniProt C7C422); assay: qHTS to identify inhibitors of the New Delhi Metallo-beta-lactamase (NDM): assay validation screen against the NCATS LOPAC Collection (AID 1794843); settings: NDM-1 enzyme, nitrocefin hydrolysis, absorbance 485 nm; series mostly up to 38.4 µM; activity change, negative = inhibition: at the top concentration;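 note: nitrocefin turnover by NDM-1 measured as 485 nm absorbance at plateau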
In short: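 Enzyme 2 nM final, 50 mM HEPES pH 7.0, 1 uM ZnSO4, 0.01% Tween20; cpds in DMSO, preincub w/ enzyme; + nitrocefin (50 uM stock); A485 at plateau; no-enzyme column as blank.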
% is set by controls: 0 for no effect and ±100 for the full control effect.

Chain of Metallo-beta-lactamase type 2 (Klebsiella pneumoniae) (C7C422 whole entry, looked up): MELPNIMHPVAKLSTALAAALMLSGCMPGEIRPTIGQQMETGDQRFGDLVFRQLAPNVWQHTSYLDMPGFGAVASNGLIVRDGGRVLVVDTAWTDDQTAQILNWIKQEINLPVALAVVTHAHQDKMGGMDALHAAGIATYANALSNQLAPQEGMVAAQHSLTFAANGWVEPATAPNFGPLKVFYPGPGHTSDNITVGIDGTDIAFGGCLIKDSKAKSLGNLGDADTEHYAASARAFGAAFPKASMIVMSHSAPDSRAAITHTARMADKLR

Row | Compound | activity change, negative = inhibition [%]
1 | O=C(O)[C@H]1NCCC[C@H]1C(=O)O | 2.92
2 | Cn1ccnc1 | 7.57
3 | COc1cccc(OC)c1OCCNCC1CSc2ccccc2O1 (stereo unspecified) | 0.788
4 | CN(C)CCCc1cc(C(=O)Nc2ccc(-c3ccncc3)cc2)ccc1O | 40.3
5 | NC(Cc1cccc(-c2ccccc2CP(=O)(O)O)c1)C(=O)O (stereo unspecified) | -2.71
6 | CC(=O)O[C@H]1CC2(C)[C@@H](C[C@@H](O)[C@H]3[C@@]4(C)CC[C@@H](O)[C@@H](C)[C@@H]4CC[C@@]32C)C1=C(CCC=C(C)C)C(=O)O (stereo partly specified) | 3.99
7 | N[C@@H](CS(=O)O)C(=O)O | -28.2
8 | COc1cc(C(O)CO)ccc1O (stereo unspecified) | -0.121
9 | N#CC(C#N)=C(N)/C(C#N)=C/c1ccc(O)cc1 | 8.75
10 | CCCCOC(=O)NS(=O)(=O)c1sc(CC(C)C)cc1-c1ccc(Cn2c(CC)nc3c(C)cc(C)nc32)cc1 | -12
11 | N[C@H](C(=O)O)[C@H](O)C(=O)O | 0.247
12 | O=C(O)C1CN(CCCP(=O)(O)O)CCN1 (stereo unspecified) | 9.17
13 | CN1CC(O)C(O)C(O)C1CO (stereo unspecified) | -1.96
14 | Oc1ccc(Cn2cc[nH]c2=S)cc1 | -6.07
15 | COC(=O)[C@H](NC(=O)c1cc(-c2ccccc2)nc2ccccc12)c1ccccc1 | -0.582
16 | CNCCNS(=O)(=O)c1cccc2cnccc12 | -10.2
17 | c1ccc(C2CN3CCSC3=N2)cc1 (stereo unspecified) | -3.43
18 | C=CC[C@H](N)C(=O)O | -7.22

Row | Compound | activity change, negative = inhibition [%]
19 | Cc1nc2n(c(=O)c1CCN1CCC(c3noc4cc(F)ccc34)CC1)CCCC2O (stereo unspecified) | -8.51
20 | NC(=O)CC[C@H](N)C(=O)O | -1.29
21 | O=C(O)C1CCCNC1 (stereo unspecified) | -5.94
22 | Cc1cccc(C(=O)NCN2CCN(c3ccccc3C#N)CC2)c1 | -11.9
23 | CC(C)(C)NCC(O)COc1cccc2[nH]c(=O)[nH]c12 (stereo unspecified) | -0.582
24 | COc1ccc2c(c1)c(CC(=O)O)c(C)n2Cc1ccc(Cl)cc1 | -0.273
25 | CC[n+]1c(/C=C/C=C2/N(C)c3ccccc3C2(C)C)sc2ccccc21 | 3.86
26 | Nn1nnc2ccccc21 | -0.959
27 | O=C(O)/C(=C/c1c(C(=O)O)[nH]c2cc(Cl)cc(Cl)c12)c1ccccc1 | 10.7
28 | CCCCCCCCCCCCCCC[C@H](O)[C@H](N)CO | -2.39
29 | Nc1nc2c(cnn2CCc2ccccc2)c2nc(-c3ccco3)nn12 | 4.89
30 | NC(N)=N[C@@H](CCC(=O)O)C(=O)O | -9.66
31 | CCOC(=O)C12CC1/C(=N/O)c1ccccc1O2 (stereo unspecified) | 0.433
32 | CC(C)NC[C@H](O)COc1ccc(CC(N)=O)cc1 | -1.01
33 | NCCCCN | -5.72
34 | S=C(S)N1CCCC1 | -3.64
35 | O=C1NC(=O)c2cc(Nc3ccccc3)c(Nc3ccccc3)cc21 | -2.82
36 | CNc1ncnc2c1ncn2[C@H]1C[C@H](OP(=O)(O)O)[C@@H](COP(=O)(O)O)O1 | -8.63
